PubChem BioAssay
The source made the active and inactive calls.

Experiments:
[1] = test system: PRMT1 (protein arginine N-methyltransferase 1); test: small molecules binding arginine methyltransferase PRMT1 – biochemical, small-molecule microarray, 635 nm fluorescence, primary screen (AID 1088); conditions: higher = more signal;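 also: binding of Prmt1 protein to compounds spotted on small-molecule microarray slides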
[2] = growth effects on S. cerevisiae YJM789 – YJM789 clinical isolate, OD600, 24 h, basal, primary screen (AID 1089); conditions: higher = more signal, called active from +8 up or from −8 down;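 also: growth of clinical yeast isolate S. cerevisiae YJM 789 seeded 1000 cells per well; test concentration not given here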
[3] = S. pombe growth modifiers, basal conditions – strain 972, OD600, 24 h, no modulator, primary screen (AID 1090);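 also: basal condition with compound alone and no growth modifier present; test concentration not given here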; conditions: S. pombe 972 growth, higher = more signal, called active from +8 up or from −8 down
[4] = budding yeast growth modifiers under rapamycin – strain BY4716, OD600, 96 h, primary screen (AID 1091); also: test concentration not given here; conditions: S. cerevisiae BY4716 + rapamycin, higher = more signal, called active from +8 up or from −8 down
[5] = biological target: Torsin-1A-interacting protein 2 (Homo sapiens) (UniProt Q8NFQ8); test: small molecules binding lysate-expressed LULL1 – cell lysate, human LULL1 lysate, 635/667 nm fluorescence, primary screen (AID 1092); conditions: small-molecule microarray, hLULL1 lysate binding, 635 nm fluorescence; higher = more signal;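 also: probe is lysate of COS7 cells overexpressing human LULL1; score merges per-feature 667 nm fluorescence with signal-to-noise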
[6] = optical density change of DRC41 E. coli – strain DRC41, OD650, 24 h, E. coli filamentation project, primary screen (AID 1093);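 also: MC1000 strain lacking acrAB efflux and sulA so SOS filamentation is blocked; test concentration not given here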; conditions: E. coli DRC41 growth, higher = more signal, called active from +8 up or from −8 down
[7] = probe aLefty2 binding to arrayed compounds – biochemical, biotinylated probe, 635/667 nm fluorescence, primary screen (AID 1094); conditions: small-molecule microarray, higher = more signal;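 also: score merges spot fluorescence near 667 nm with spot signal-to-noise ratio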
[8] = test system: Noggin (protein binding on small-molecule microarray); test: small molecules binding Noggin protein – biochemical, 635/667 nm fluorescence, primary screen (AID 1095); conditions: 635 nm fluorescence, higher = more signal;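 also: score merges 667 nm feature fluorescence with signal to noise over triplicate slides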
[9] = biological target: Neurogenic locus notch homolog protein 3 (Homo sapiens) (UniProt Q9UM47); test: small molecules binding NOTCH3 protein – biochemical, 635/667 nm fluorescence, primary screen (AID 1096); conditions: small-molecule microarray, 635 nm fluorescence, higher = more signal
[10] = probe aEGFR binding to arrayed compounds – biochemical, biotinylated probe, 635/667 nm fluorescence, primary screen (AID 1097); conditions: small-molecule microarray, higher = more signal;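 also: probe is a biotinylated anti-EGFR antibody binding compounds printed on slides; score combines fluorescence near 667 nm and signal to noise of each spot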

Sequence of Neurogenic locus notch homolog protein 3 (Homo sapiens) (Q9UM47 whole entry, looked up): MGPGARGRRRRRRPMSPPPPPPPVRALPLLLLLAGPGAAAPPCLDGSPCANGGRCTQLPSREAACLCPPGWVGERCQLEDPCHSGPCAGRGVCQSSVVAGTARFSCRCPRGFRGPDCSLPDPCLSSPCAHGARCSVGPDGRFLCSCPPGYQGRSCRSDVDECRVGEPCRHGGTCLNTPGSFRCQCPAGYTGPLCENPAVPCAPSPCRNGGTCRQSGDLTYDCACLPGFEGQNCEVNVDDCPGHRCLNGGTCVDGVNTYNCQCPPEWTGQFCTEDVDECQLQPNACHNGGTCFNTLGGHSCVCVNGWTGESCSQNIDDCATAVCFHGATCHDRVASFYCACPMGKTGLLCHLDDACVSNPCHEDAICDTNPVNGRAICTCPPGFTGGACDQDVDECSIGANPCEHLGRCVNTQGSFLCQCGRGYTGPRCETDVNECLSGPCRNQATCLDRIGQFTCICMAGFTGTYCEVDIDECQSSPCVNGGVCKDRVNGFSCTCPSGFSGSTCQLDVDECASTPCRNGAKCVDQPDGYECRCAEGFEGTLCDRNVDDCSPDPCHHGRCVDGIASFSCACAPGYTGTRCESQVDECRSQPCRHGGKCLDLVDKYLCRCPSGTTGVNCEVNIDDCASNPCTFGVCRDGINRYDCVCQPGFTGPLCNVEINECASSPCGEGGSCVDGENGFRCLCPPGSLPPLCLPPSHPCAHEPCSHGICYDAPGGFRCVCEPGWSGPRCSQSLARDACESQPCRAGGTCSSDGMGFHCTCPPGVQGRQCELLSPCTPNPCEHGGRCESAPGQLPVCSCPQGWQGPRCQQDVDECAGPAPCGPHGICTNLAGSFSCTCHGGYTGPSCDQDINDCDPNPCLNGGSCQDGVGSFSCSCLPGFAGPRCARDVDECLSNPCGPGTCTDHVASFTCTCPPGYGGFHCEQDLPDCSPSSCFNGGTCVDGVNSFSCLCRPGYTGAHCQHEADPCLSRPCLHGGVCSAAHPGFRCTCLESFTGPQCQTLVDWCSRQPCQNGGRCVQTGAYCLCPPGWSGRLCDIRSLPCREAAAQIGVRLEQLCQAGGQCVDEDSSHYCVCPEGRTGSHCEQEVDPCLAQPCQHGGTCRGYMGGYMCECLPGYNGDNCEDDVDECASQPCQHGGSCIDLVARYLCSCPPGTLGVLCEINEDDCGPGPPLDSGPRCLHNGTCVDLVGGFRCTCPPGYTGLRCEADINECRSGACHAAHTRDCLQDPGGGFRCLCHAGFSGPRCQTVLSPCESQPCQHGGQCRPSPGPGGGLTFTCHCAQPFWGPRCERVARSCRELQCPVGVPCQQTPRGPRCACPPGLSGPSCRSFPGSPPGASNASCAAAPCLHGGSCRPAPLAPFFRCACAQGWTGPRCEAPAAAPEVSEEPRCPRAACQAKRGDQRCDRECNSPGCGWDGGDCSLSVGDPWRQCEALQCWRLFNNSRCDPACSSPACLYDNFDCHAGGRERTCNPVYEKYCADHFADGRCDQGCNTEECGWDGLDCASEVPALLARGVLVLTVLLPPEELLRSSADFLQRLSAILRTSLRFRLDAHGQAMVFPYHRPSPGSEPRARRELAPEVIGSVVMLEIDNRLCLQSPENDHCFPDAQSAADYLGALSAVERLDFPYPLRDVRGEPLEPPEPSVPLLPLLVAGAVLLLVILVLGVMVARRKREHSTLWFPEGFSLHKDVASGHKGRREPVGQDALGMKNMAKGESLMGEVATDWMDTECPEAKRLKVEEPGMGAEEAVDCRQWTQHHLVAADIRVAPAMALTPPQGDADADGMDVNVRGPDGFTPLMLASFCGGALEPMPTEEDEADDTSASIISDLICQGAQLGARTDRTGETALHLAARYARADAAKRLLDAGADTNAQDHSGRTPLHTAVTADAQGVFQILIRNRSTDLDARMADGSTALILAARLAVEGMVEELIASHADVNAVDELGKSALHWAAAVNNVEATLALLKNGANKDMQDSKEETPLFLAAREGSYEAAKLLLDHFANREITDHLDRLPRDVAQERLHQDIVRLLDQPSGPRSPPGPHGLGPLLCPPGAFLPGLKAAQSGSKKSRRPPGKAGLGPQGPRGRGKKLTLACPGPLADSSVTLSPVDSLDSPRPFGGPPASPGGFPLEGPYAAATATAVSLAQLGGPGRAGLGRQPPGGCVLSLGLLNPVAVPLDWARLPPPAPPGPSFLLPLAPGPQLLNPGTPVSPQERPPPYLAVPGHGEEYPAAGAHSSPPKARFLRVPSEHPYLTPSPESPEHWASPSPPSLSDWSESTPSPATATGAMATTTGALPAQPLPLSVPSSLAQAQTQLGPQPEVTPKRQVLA
Sequence of Torsin-1A-interacting protein 2 (Homo sapiens) (Q8NFQ8 whole entry, looked up): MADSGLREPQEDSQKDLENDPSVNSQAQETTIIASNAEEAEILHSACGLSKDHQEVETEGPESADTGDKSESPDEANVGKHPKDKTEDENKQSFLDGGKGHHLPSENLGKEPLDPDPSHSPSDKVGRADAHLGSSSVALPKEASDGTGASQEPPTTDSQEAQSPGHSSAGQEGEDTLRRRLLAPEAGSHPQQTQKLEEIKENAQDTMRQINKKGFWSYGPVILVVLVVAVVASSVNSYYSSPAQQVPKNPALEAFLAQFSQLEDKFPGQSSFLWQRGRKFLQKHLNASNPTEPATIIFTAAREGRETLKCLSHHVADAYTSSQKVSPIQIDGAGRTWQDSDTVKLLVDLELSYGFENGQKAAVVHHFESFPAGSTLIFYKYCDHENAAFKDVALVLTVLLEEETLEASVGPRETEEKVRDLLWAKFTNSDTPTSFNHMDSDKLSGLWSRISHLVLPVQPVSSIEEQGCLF

Row | Compound | composite z-score [1] | z-score [2] | z-score [3] | z-score [4] | composite z-score [5] | z-score [6] | composite z-score [7] | composite z-score [8] | composite z-score [9] | composite z-score [10]
1 | O=C1c2ccccc2[C@@]2(Cc3ccccc3N(C3CC3)C2=O)[C@H](c2ccc(CO)cc2)N1Cc1ccccc1C(F)(F)F | 0.51 | -0.104 (inactive) | -0.995 (inactive) | -1.47 (inactive) | 1.83 | -2.03 (inactive) | 0.104 | -1.31 | -0.0714 | -0.171
2 | Cc1ccc(S[C@]2(C(=O)O)CC(=O)N(Cc3ccccc3)[C@@H]2c2ccc(CO)cc2I)cc1 | 0.135 | -0.866 (inactive) | -1.17 (inactive) | 1.29 (inactive) | 1.28 | -0.104 (inactive) | -0.103 | -0.404 | -0.683 | -0.261
3 | CC(C)CON=C1[C@H]2CCn3c(=O)n(-c4ccccc4)c(=O)n3[C@H]2[C@H](O)[C@@H]2O[C@H]12 | -0.317 | -0.476 (inactive) | 0.0606 (inactive) | -0.369 (inactive) | -0.381 | 0.343 (inactive) | -0.149 | 0.302 | 0.837 | -0.228
4 | CCOC(=O)CCN1C(=O)[C@H]2[C@H]3[C@H](O)[C@H](O)CC(=NNC(=O)OCc4ccc(OC)cc4)[C@@H]3CC[C@H]2C1=O | 0.372 | -0.162 (inactive) | 0.151 (inactive) | -0.3 (inactive) | 0.97 | 0.0856 (inactive) | -0.157 | 0.38 | 1.08 | -0.0986
5 | O=C(CS)NCCCCCNC(=O)[C@H]1C[C@H]2C(=O)N3CCC[C@H]3C(=O)N2[C@H]1c1cccc(OCCO)c1 | 1.53 | 0.436 (inactive) | -0.723 (inactive) | -0.173 (inactive) | 2.7 | 0.146 (inactive) | 0.0124 | 1.76 | 1.1 | -0.0025
6 | CC(C)(C)N1CC=CC23O[C@@H]4C=CCCOC(=O)C4[C@H]2C(=O)N(CCCCCO)[C@@H]3C1=O (stereo not given in full) | 0.937 | 0.37 (inactive) | 0.501 (inactive) | -0.215 (inactive) | 1.74 | 0.261 (inactive) | -0.13 | 0.304 | 0.0136 | 0.0912
7 | CC[C@@H](c1ccccc1)n1c(=O)n2n(c1=O)[C@H]1[C@H](O)[C@@H]3O[C@@H]3C(=NOCC=C(C)CCC=C(C)C)[C@H]1CC2 | 1.23 | 0.676 (inactive) | 0.052 (inactive) | 1.28 (inactive) | 1.54 | -0.327 (inactive) | -0.137 | 1.33 | 0.955 | 0.14
8 | COC(=O)[C@@H]1CC[C@H](C)[C@@H](c2ccc(C)cc2)N1C(=O)c1ccc(C=NOC[C@@H](O)COCc2ccco2)cc1 | -2.07 | -1.45 (inactive) | 0.165 (inactive) | -0.71 (inactive) | -1.69 | 1.47 (inactive) | 0.0179 | -1.01 | -3.12 | -0.0868
9 | CCOC(=O)C1=CCC(c2cc3ccccc3[nH]2)NC1 (stereo not given) | 0.37 | -1.36 (inactive) | -2.39 (inactive) | 1.42 (inactive) | 2.45 | -0.0849 (inactive) | 0.389 | -0.465 | 0.335 | -0.0065
10 | CCOC(=O)C[C@H]1[C@H](OC(=O)c2cc3ccccc3oc2=O)[C@@H](NC(=O)c2ccc3ccccc3n2)c2cc(OCCCO)ccc2N1C(=O)c1ccccc1 | 0.5 | 0.282 (inactive) | -0.738 (inactive) | 0.156 (inactive) | 0.413 | 0.471 (inactive) | -0.0171 | 0.603 | 0.724 | 0.0745
11 | C=CCN1C(=O)[C@]2(O[C@H](CCn3cc(CCO)nn3)[C@@H]([Si](C)(C)c3ccc(OC)cc3)[C@@H]2C)c2cc(N3CCOC3=O)ccc21 | 1.19 | -0.621 (inactive) | -0.111 (inactive) | -0.0506 (inactive) | 2.79 | -0.342 (inactive) | -0.271 | 0.432 | 0.231 | -0.256
12 | COC(=O)[C@@H]1CC[C@H](C)[C@@H](c2ccc(C)cc2)N1C(=O)c1ccc(C=NOC(C)CN2CCCCc3nc(C)c(C)cc32)cc1 (stereo not given in full) | -0.066 | -0.632 (inactive) | -11.8 (active) | 0.325 (inactive) | -0.0101 | 0.829 (inactive) | -0.0332 | 0.149 | -0.145 | -0.0929
13 | COCCOC(=O)N1C(=O)[C@@]2(c3cc(C#CCNC(N)=O)ccc31)[C@H](c1ccc(O)cc1)N1[C@H](c3ccccc3)[C@H](c3ccccc3)OC(=O)[C@H]1[C@@H]2C(=O)N1CCCCCCC1 | 1.55 | 1.2 (inactive) | 0.159 (inactive) | 1.27 (inactive) | 0.859 | 0.576 (inactive) | 0.354 | 1.28 | 1.08 | 0.0396
14 | COC(=O)[C@H](C)NC(=O)CCC1CC(OC(=O)NCc2ccc3c(c2)OCO3)CC2(CCCC(COC(=O)NCCOc3ccccc3)O2)O1 (stereo not given in full) | 1.55 | -1.31 (inactive) | 0.26 (inactive) | 0.303 (inactive) | 1.57 | -1.16 (inactive) | -0.147 | 0.737 | 1.07 | -0.165
15 | C[C@@H]1C=CCC(=O)OC[C@H](C)C(=O)OC[C@H]2O[C@H]1C=C[C@H]2O | 0.047 | 1.1 (inactive) | -2.02 (inactive) | 0.614 (inactive) | 0.429 | 0.0861 (inactive) | -0.18 | 1.31 | 0.272 | -0.0039
16 | O=C1CCCC=C1C(O)CCOCc1ccccc1 (stereo not given) | -0.195 | -0.385 (inactive) | -0.82 (inactive) | -1.15 (inactive) | -1.08 | -0.546 (inactive) | -0.224 | 0.355 | -0.834 | -0.0828
17 | C[C@@H]1CC[C@H]2C(=O)O[C@H](COc3ccc(C(C)(C)C)cc3)CN2[C@H]1c1ccc(Br)cc1 | -0.59 | 1.55 (inactive) | 0.406 (inactive) | 1.4 (inactive) | -0.121 | -0.756 (inactive) | -0.291 | -0.273 | -0.428 | -0.122
18 | CO[C@@H]1COC(=O)CCC[C@@H](C)[C@H](OC)COC(=O)[C@H](Cc2ccccc2)NC(=O)CC=C[C@H]1C | -0.256 | 0.449 (inactive) | -0.529 (inactive) | -0.341 (inactive) | -2.01 | 0.0728 (inactive) | -0.178 | 0.76 | -1.25 | -0.127
19 | CCOC(=O)NN=C1C[C@@H](O)[C@@H](O)[C@@H]2[C@@H]3C(=O)N(C4CCCCC4)C(=O)[C@@H]3CC[C@H]12 | 0.314 | 0.351 (inactive) | 0.458 (inactive) | 0.529 (inactive) | 0.746 | -0.931 (inactive) | -0.139 | 0.315 | 0.213 | -0.0776
20 | O=C1[C@H]2[C@H]3[C@H](O)[C@H](O)CC(=NO[C@@H]4O[C@H](CO)[C@@H](O)[C@H](O)[C@H]4O)[C@H]3CC[C@H]2C(=O)N1C1CCCCC1 | 1.55 | -0.546 (inactive) | 0.506 (inactive) | -0.0694 (inactive) | 1.58 | 0.15 (inactive) | -0.0652 | 1.36 | 0.308 | -0.12
21 | CCN1C(=O)[C@H]2[C@H]3[C@H](O)[C@H](O)CC(=NOCC=C(C)CCC=C(C)C)[C@H]3CC[C@H]2C1=O | 1.56 | -0.541 (inactive) | 0.0853 (inactive) | -1.11 (inactive) | 1.52 | 0.707 (inactive) | -0.0355 | 1.32 | 1.13 | 0.186
22 | COC(=O)CC=C[C@@H](C)[C@H](OC)c1ccccc1Br | 0.0909 | 0.703 (inactive) | -0.636 (inactive) | -0.417 (inactive) | 0.154 | 0.469 (inactive) | -0.188 | 0.462 | -0.105 | -0.113
23 | CO[C@H]1COC(=O)[C@@H]2CCCN2C(=O)CC=C[C@@H](C)[C@H](OC)COC(=O)CC=C[C@@H]1C | 1.54 | -1.94 (inactive) | -1.32 (inactive) | -0.611 (inactive) | -0.361 | -0.323 (inactive) | -0.0208 | 1.48 | 0.991 | 0.34
24 | CC(=O)OC[C@H]1O[C@H](CC=NOC[C@@H](C)[C@H](OCc2ccccc2)C(C)C)C=C[C@@H]1OC(C)=O | 0.7 | -0.523 (inactive) | -0.0269 (inactive) | -1 (inactive) | -0.299 | -0.186 (inactive) | -0.0345 | 0.259 | -0.14 | -0.0873
25 | CC(C)c1ccc(NN2C(C(O)c3ccc4c(c3)OCO4)C=CC3C(=O)N(c4ccccc4)C(=O)C32)cc1 (stereo not given) | 1.21 | -0.0261 (inactive) | 0.0855 (inactive) | 0.599 (inactive) | 3.5 | 0.0026 (inactive) | 0.304 | 1.01 | 1.1 | -0.0845
26 | CN1C(=O)C2C(C1=O)C1C=C(CCCO)C2C(c2ccc(CN3CCCC3)cc2)N1C (stereo not given) | -0.0446 | -0.363 (inactive) | 0.652 (inactive) | -0.14 (inactive) | -0.0999 | 0.145 (inactive) | -0.193 | -0.347 | -0.575 | -0.133
27 | CC(CCC(=O)OC[C@H]1O[C@H](C#Cc2ccccc2)C=C[C@@H]1Oc1ccc(C)cc1)=NO[C@@H](C)c1cn([C@H](CO)Cc2ccccc2)nn1 | 0.668 | 0.846 (inactive) | 0.21 (inactive) | 12.2 (active) | 0.373 | -0.434 (inactive) | -0.145 | 0.237 | 0.281 | -0.0461
28 | Cc1ccc(S[C@]2(C(=O)NCC(F)(F)F)CC(=O)N(Cc3ccccc3Cl)[C@@H]2c2ccc(CO)cc2I)cc1 | 1.33 | 0.294 (inactive) | -3.18 (inactive) | 1.06 (inactive) | 2.34 | 0.492 (inactive) | -0.0998 | -1.07 | -0.573 | -0.284
29 | O=C1C[C@@H](O)[C@@H](O)[C@@H]2[C@@H]3C(=O)N(C4CCCCC4)C(=O)[C@@H]3CC[C@H]12 | 0.387 | -0.16 (inactive) | -0.268 (inactive) | 0.0415 (inactive) | 0.294 | 0.666 (inactive) | -0.185 | 0.467 | 0.786 | -0.127
